# Screens as filed in PubChem.
# CYP2C9 inhib = blocks human cytochrome P450 2C9; P11712; CYP2C9 Supersomes, luciferin-H conversion, luminescence; inhibition, % at 5 µM; AID 777; 96,000 tested, 20% active;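 active means blocking of liver enzyme CYP2C9 beyond about 50% at 5 µM, limit read from the data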
# Target sequence (P11712 whole entry, looked up): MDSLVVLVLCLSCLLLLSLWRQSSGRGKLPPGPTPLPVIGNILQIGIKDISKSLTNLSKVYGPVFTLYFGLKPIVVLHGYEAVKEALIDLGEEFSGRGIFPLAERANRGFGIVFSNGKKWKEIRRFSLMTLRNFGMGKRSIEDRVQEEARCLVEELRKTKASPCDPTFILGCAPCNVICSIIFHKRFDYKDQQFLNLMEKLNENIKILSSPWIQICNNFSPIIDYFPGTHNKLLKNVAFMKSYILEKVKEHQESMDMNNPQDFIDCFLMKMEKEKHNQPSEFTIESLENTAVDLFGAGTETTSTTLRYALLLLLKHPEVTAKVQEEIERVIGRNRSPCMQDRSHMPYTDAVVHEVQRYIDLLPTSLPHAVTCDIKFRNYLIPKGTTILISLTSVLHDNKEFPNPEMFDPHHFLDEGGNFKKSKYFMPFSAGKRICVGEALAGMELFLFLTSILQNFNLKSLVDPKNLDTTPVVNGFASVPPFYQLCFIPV
# CYP2C19 inh = human CYP2C19 inhibition; inhibition, % at 5 µM; CYP2C19 Supersomes, luciferin-H EGE luminescence, 30 min; AID 778; 96,000 tested, 21% active; P33261;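 active means CYP2C19 inhibition above a set limit at 5 µM in the primary screen, cut at about 50% in these data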
# CYP2C9 act = increases human cytochrome P450 2C9 activity | AID 1024 | activation factor at 5 µM | 96,000 tested, 1.4% active | P11712 | recombinant CYP2C9, luciferin-H conversion, luminescence; hits give high values; factor 1 = untreated enzyme, 0 = blocked;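 active means activation factor of 2 or more for CYP2C9 at a 5 µM dose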
# Measles CPE = protection of cells from measles virus; Measles virus-infected cells, CPE protection, absorbance; protection (pct of control), % at 4 µM; 140,000 tested, 1.5% active; in the data active means protection mostly above about 24%, no sharp cut-off; inactive means mostly below about 26%
# CYP2C19 act = increases human CYP2C19 enzyme activity; P33261; recombinant CYP2C19, luciferin-H EGE luminescence; hits give high values; 0 = fully inhibited enzyme, 1 = untreated enzyme; 96,000 tested, under 10 active; AID 1025; activation factor at 5 µM;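 active means activation factor of at least 2 at 5 µM in the primary screen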
# Hits are given with their value; i = inactive; nt = no result shown. Sampled rows, rich in hits. Any-hit rate of the full collection: about 22%.
SMILES,CYP2C9 inhib,CYP2C19 inh,CYP2C9 act,Measles CPE,CYP2C19 act
CCOC(=O)N/N=C(\C)c1ccc(Br)cc1,i,i,i,i,i
Cn1c(=O)c2c(nc(-n3ccnc3)n2Cc2ccc(Cl)cc2Cl)n(C)c1=O,80,60,i,i,i
COc1ccc(-c2nnc3n2-c2ccccc2SC3)cc1OC,i,i,i,i,i
CC(/C=N/NC(=O)CCn1nnc2ccccc21)=C\c1ccccc1,nt,nt,nt,i,nt
COCCn1c(=NC(=O)CSCC(=O)NC2CCCCC2)sc2cc(OC)ccc21,57,82,i,i,i
N#C/C(=C\c1ccc(F)cc1)c1n[nH]c(Cn2cncn2)n1,58,i,i,i,i
CC(=O)c1cc(F)c(N2CCN(C(=O)Cc3ccccc3)CC2)cc1C,i,i,i,i,i
C=CCN(CC(=O)NCc1ccc(F)cc1)C(=O)c1csnn1,nt,nt,nt,i,nt
Cc1ccc(NC(=O)CN(C)C(=O)CSc2nc3ccccc3c(=O)n2Cc2ccco2)cc1,79,i,i,i,i
COc1cc2c(cc1O)C(Cc1ccc(O)cc1)NCC2 (stereo unspecified),nt,nt,nt,i,nt
Cn1c(SCc2ccccc2)nnc1-c1c[nH]c2ccccc12,i,i,i,i,i
O=C(CCCOc1ccccc1)Nc1ncccn1,nt,nt,nt,i,nt
O=C(NCCSc1ccc(Cl)cc1)c1ccco1,51,84,i,i,i
Cc1cccc(Nc2nc(-c3ccc4c(c3)OCCO4)cs2)c1,86.3,i,i,i,i
N#Cc1c(-c2ccc(F)cc2)nc2n(c1=O)CCS2,i,i,i,i,i
Cc1cccc(N2CCN(C(=O)C3CCN(S(=O)(=O)c4cccc5cccnc45)CC3)CC2C)c1 (stereo unspecified),i,85,i,i,i
COC(=O)Cn1c(=NC(=O)c2ccc(Cl)s2)sc2cc(F)ccc21,nt,nt,nt,i,nt
CC(C)CCOc1ccc(Cl)cc1CN1CCOCC1,i,55.9,i,i,i
O=[N+]([O-])c1ccc(-c2cn(-c3ccc(Cl)cc3)c(=S)[nH]2)cc1,nt,nt,nt,i,nt
O=C1CC(C(=O)NCc2ccccc2)N=C(N2CCCCC2)N1 (stereo unspecified),i,i,i,i,i
Nc1nc(CN2CCc3ccccc3C2)nc(Nc2ccccc2)n1,51.5,i,i,i,i
COc1ccc(/C=C/C(=O)Nc2ccc(OC)nc2)cc1,nt,nt,nt,i,nt
Cc1onc(-c2ccccc2Cl)c1C(=O)Nc1cccnc1,i,i,i,i,i
COc1cccc(NC(=O)COC(=O)c2nc3nccc(C)n3n2)c1,i,i,i,75.6,i
O=C1C2C(c3ccccc3)=NN(c3ccccc3)C2C(=O)N1c1ccccc1 (stereo unspecified),nt,nt,nt,i,nt
SMILES,CYP2C9 inhib,CYP2C19 inh,CYP2C9 act,Measles CPE,CYP2C19 act
COc1ccc(-c2oc(NC(=O)c3ccc(C)cc3)c(C#N)c2-c2ccc(OC)cc2)cc1,93.6,69.3,i,i,i
CCc1nc(N)c(C#N)c(-c2ccccc2OC)c1C,i,69.8,i,i,i
CN(c1ccc(OCc2nnc(-c3ccccc3)o2)cc1)S(=O)(=O)c1ccccc1,97.9,93.6,i,i,i
Cc1sc(NC(=O)CN(Cc2ccc(F)cc2)C(=O)C(C)C)c(C(N)=O)c1C,i,51.4,i,i,i
COc1ccccc1NS(=O)(=O)c1cccc(NC(=O)Cc2cccs2)c1,nt,nt,nt,i,nt
O=C(Cc1cn2ccsc2n1)Nc1ccccc1Oc1ccccc1,69.9,80.0,i,i,i
COC(=O)c1cc(OC)c(OC)cc1NC(=O)Cc1ccccc1[N+](=O)[O-],i,i,i,i,i
COc1ccccc1N1CCN(C(=O)c2ccc(S(=O)(=O)N3CCCC3)cc2)CC1,i,i,i,i,i
O=C(Nc1ccccc1)N1CCN(c2ccccn2)CC1,i,i,i,i,i
Cc1ccc(NC(=O)CC2C(=O)NCCN2C(=S)Nc2ccccc2)c(C)c1 (stereo unspecified),nt,nt,nt,i,nt
Cc1nn(-c2ccccc2)c(Cl)c1C(=O)OC(C)C(=O)NC(=O)NC1CCCCC1 (stereo unspecified),55,i,i,i,i
CCCCc1ccc(S(=O)(=O)NCCc2ccncc2)cc1,68,100,i,i,i
CN1C(=O)c2ccc(C(=O)NCc3ccc4c(c3)OCO4)cc2C1=O,nt,nt,nt,i,nt
COc1ccccc1NS(=O)(=O)c1ccc(Cl)cc1,i,99.0,i,i,i
Cc1cc2ccccc2n1CCNC(=O)Cc1cccc2ccccc12,i,i,i,i,i
O=C(CN1CCOCC1)Nc1nc(-c2ccc3c(c2)CCN3S(=O)(=O)c2ccccc2)cs1,86,68,i,i,i
O=C(Nc1ccccc1N1CCOCC1)c1ccc2ccccc2n1,i,i,i,i,i
CCC(=NCCc1c(C)[nH]c2ccc(C)cc12)C1=C(O)CC(c2ccccc2)CC1=O (stereo unspecified),nt,nt,nt,i,nt
CCOC(=O)c1cc2cc(CC(=O)c3ccc(OCC)cc3O)ccc2o1,54,69,i,i,i
O=C(/C=C/c1ccccc1)n1cnnc1SC/C=C/c1ccccc1,nt,nt,nt,i,nt
O=C1C2CC=C(Cl)CC2C(=O)N1CC1OCCc2ccccc21 (stereo unspecified),55,74,i,i,i
COC(=O)c1ccc(CNC(=O)/C=C/c2cc([N+](=O)[O-])ccc2OC(F)F)cc1,i,i,i,i,i
Cc1ccc(S(=O)(=O)N2CCN(c3nc4ccccc4nc3-n3nc(C)cc3C)CC2)cc1,i,i,i,i,i
c1cc2nnnn2nc1N1CCCCC1,i,i,i,i,i
Cc1ccc(N2CC(C(=O)NCC3CCCO3)CC2=O)cc1Cl (stereo unspecified),i,i,2.6,i,i
SMILES,CYP2C9 inhib,CYP2C19 inh,CYP2C9 act,Measles CPE,CYP2C19 act
O=[N+]([O-])c1cnccc1Nc1ccc(F)cc1,nt,nt,nt,i,nt
CCOC(=O)C(CC)(CCC(=O)O)c1csc(N)n1 (stereo unspecified),i,i,i,i,i
CCS(=O)(=O)c1ccc2c(c1)N(S(=O)(=O)c1ccc(OC)cc1)CC(C(=O)O)O2 (stereo unspecified),nt,nt,nt,i,nt
COc1ccc(C(=O)CSc2nnc(CCc3ccccc3)n2-c2ccccc2)cc1,i,i,i,25,i
Cc1ccc(-c2nnn(CC(=O)NCC3COCCO3)n2)o1 (stereo unspecified),i,i,i,i,i
Cc1onc(-c2ccccc2)c1C(=O)N1CCCSC1=Nc1ccccc1,61.3,98.5,i,i,i
O=C(N/C(=C\c1cccs1)C(=O)N1CCCCCC1)c1ccccc1,i,i,i,i,i
CCOc1cccc(C(=O)N(Cc2ccc(F)cc2)C2CCS(=O)(=O)C2)c1 (stereo unspecified),i,50.7,i,i,i
COc1ccc(C2CC3CC(c4ccccc4)N2O3)cc1 (stereo unspecified),i,91,i,i,i
Brc1ccc(-c2noc(COc3ccc4c(c3)CCC4)n2)o1,64.2,i,i,i,i
